Screening results as filed in PubChem BioAssay.
HEK cytotox – HEK 293 cell cytotoxicity. HEK 293 viability, ATP luminescence (CellTiter-Glo), 48-72 h. Potency, µM (doses to about 115 µM), most hits filed as inhibitors. 94,000 tested, 6.6% active. AID 1345083; note: nearly all actives have a fitted effect of over 60% in size
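Viability of HEK 293 cells, plated at 250 cells/well, was judged by cellular ATP after compound treatment for 48 or 72 hr. Luminescence was imaged 10 min after CellTiter-Glo addition at room temperature.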
Luciferase inh – blocks purified firefly luciferase enzyme activity; purified P. pyralis luciferase, luminescence, biochemical; Potency, µM (doses to about 115 µM), most hits filed as inhibitors; 76,000 tested, 2.5% active; note: nearly all actives have a fitted effect of over 65% in size
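Inhibitors were tested against purified firefly luciferase in a biochemical, low-substrate format (both substrates at 10uM) and luminescence measured with a CCD imager.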
3T3 cytotox – kills NIH 3T3 cells. NIH 3T3 viability, CellTiter-Glo ATP luminescence, 48-72 h. Potency, µM (titrated, usually from 96.7 µM), most hits filed as inhibitors. 94,000 tested, 4.3% active. AID 1345082; note: nearly all actives have a fitted effect of over 55% in size
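ATP-dependent luminescence (CellTiter-Glo) served as the viability signal for NIH 3T3 cells treated with compound for 48 or 72 hr at 37 °C.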
hNpr1 antagonist – antagonists of human natriuretic peptide receptor Npr1. P16066. HEK293 hNpr1 GloSensor cGMP, ANP-stimulated luminescence. Potency, µM (highest dose often 46.3 µM), hits mostly inhibitors. 76,000 tested, 1.6% active. AID 1347048; calls by dose curve; note: nearly all actives have a fitted effect of over 60% in size
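Compound pre-incubated 30 min at room temperature on GloSensor-loaded HEK293 cells stably carrying hNpr1 and the pGS-40F cGMP biosensor. Stimulation uses hNppA at 0.1 nM final; luminescence is taken at baseline and 20 min post-agonist.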
Large screens that a line does not name were inactive. A selection: hits, their analogues and other compounds. The true share with any hit is near 11%. Unless noted, calls come from the whole dose curve; as a rule, active = well fitted curve in the direction sought with a large enough effect; inconclusive = small, poorly fitted or top-dose-only effect, or another doubt; inactive = no such curve, though single readings can be large; an effect the other way counts as inactive or inconclusive.

CCOC(=O)C(Cc1cccc(N2CCN([S+](=O)([O-])c3c(Cl)cccc3Cl)CC2)c1)OC (stereo not drawn)	HEK cytotox 20µM, 3T3 cytotox inconclusive (no result: Luciferase inh, hNpr1 antagonist)
Cc1nn(-c2ccc(F)cc2)c(Oc2ccc(F)cc2F)c1CCC(=O)N1CCCC1	HEK cytotox inconclusive, 3T3 cytotox inconclusive
COC(=O)CNC(=O)C1CCN(C(=O)c2ccc(-c3ccccc3OC)cc2)CC1	HEK cytotox inconclusive (no result: Luciferase inh, hNpr1 antagonist)
O=C(Nc1cccc(-c2ccc(N3CCCC3)nn2)c1)Nc1c(F)cccc1F	HEK cytotox inconclusive, Luciferase inh 14µM, 3T3 cytotox inconclusive
Cn1c(CN2CCOC[C@H]2c2ncc(-c3ccc(Cl)s3)[nH]2)nc2ccccc21	HEK cytotox inconclusive, 3T3 cytotox 89µM, hNpr1 antagonist inconclusive
COc1ccc(-c2noc([C@@H]3C[C@@H](O)CN3Cc3ccc(C)cc3)n2)cc1	HEK cytotox inconclusive, Luciferase inh inconclusive
COc1ccc(-n2nc(C)c([C@@H]3C=C[C@@H](NCc4ccc(F)cc4)C3)c2C)cc1	HEK cytotox 28µM, Luciferase inh 25µM, 3T3 cytotox 32µM, hNpr1 antagonist inconclusive
COc1ccc2cc(C3CN(c4ncnc(C)c4C)CCO3)ccc2c1 (stereo not drawn)	HEK cytotox inconclusive, Luciferase inh inconclusive, 3T3 cytotox inconclusive, hNpr1 antagonist 2.51µM
CCCN(C)c1nccnc1OC1CCN(C(=O)Cc2ccccc2OC)C1 (stereo not drawn)	HEK cytotox inconclusive, Luciferase inh 35µM, 3T3 cytotox inconclusive
Cc1ccc(C2Cn3nnc(-c4noc(-c5ccc[nH]5)n4)c3CO2)cc1 (stereo not drawn)	none
COc1ccc(CN2CCNc3cc(-c4ccccc4)ncc3C2)cc1	HEK cytotox 50µM, Luciferase inh inconclusive, 3T3 cytotox inconclusive
CC(=O)Oc1ccccc1C(=O)Nc1ccc2c(c1)CN(Cc1ccc(Cl)cc1)C(=O)C(C)O2 (stereo not drawn)	HEK cytotox inconclusive, 3T3 cytotox 25µM, hNpr1 antagonist inconclusive
COC(=O)NC1CCCN(Cc2ccc(-c3cccc(OC)c3)cc2)C1 (stereo not drawn)	HEK cytotox 44.7µM, 3T3 cytotox inconclusive (no result: Luciferase inh, hNpr1 antagonist)
O=C(COc1ccccc1)N1CCC(Oc2cnc3c(ccn3-c3cncnc3)c2)CC1	HEK cytotox 89µM
O=[N+]([O-])c1cccc(-c2noc([C@@H]3C[C@@H](O)CN3Cc3ncc[nH]3)n2)c1	none
Cc1cnc(C2CCN(CC3CCCCC3)C2)n1Cc1ccccc1 (stereo not drawn)	HEK cytotox 22µM, 3T3 cytotox 20µM (no result: Luciferase inh, hNpr1 antagonist)
COCCNC(=O)C1CCCN1c1nccc(Nc2ccccc2F)n1 (stereo not drawn)	none (no result: Luciferase inh, hNpr1 antagonist)
Cc1ccsc1C(=O)N1CCC(n2cc(-c3nc(C(C)C)no3)nn2)CC1	HEK cytotox inconclusive, hNpr1 antagonist inconclusive
CCc1ccc(C(=O)Nc2cccc(-c3nnc4n3CCCC4)c2)cc1	HEK cytotox inconclusive, Luciferase inh 22.4µM, 3T3 cytotox inconclusive, hNpr1 antagonist inconclusive
C=CCOc1c(OC)ccc2c1CN(C1CCCC1)C(=O)CCN2CC(O)Cc1ccccc1 (stereo not drawn)	HEK cytotox 45µM, 3T3 cytotox inconclusive (no result: Luciferase inh, hNpr1 antagonist)
O=C(c1cc(F)ccc1Cl)N1CCC(n2cc(-c3nc(-c4ccccc4)no3)nn2)C1 (stereo not drawn)	HEK cytotox inconclusive, Luciferase inh inconclusive, 3T3 cytotox inconclusive, hNpr1 antagonist 12.6µM
CC(C)CN1C(=O)c2ccccc2C(C(=O)Nc2nncs2)C12CCCCC2 (stereo not drawn)	none
O=C(c1cccs1)N1CCc2nn(Cc3ccccc3)c(=O)n2CC1	none (no result: Luciferase inh, hNpr1 antagonist)
Fc1ccc(CN2CCNc3cc(Nc4ccccc4)ncc3C2)cc1F	HEK cytotox 22µM, 3T3 cytotox 40µM
OC(c1cccc(C(F)(F)F)c1)c1nc(Nc2ccc(N3CCOCC3)cc2)n[nH]1 (stereo not drawn)	HEK cytotox inconclusive, Luciferase inh 35.5µM, hNpr1 antagonist inconclusive
O=C(NCc1cccc(Cl)c1)c1cc(-c2cccs2)c2cccn2n1	HEK cytotox 28µM, 3T3 cytotox inconclusive (no result: Luciferase inh, hNpr1 antagonist)
O=C(Cc1ccc(F)cc1)N1CCC2(CC1)CC(N(Cc1ccccc1)C1CC1)CCO2 (stereo not drawn)	HEK cytotox inconclusive, 3T3 cytotox inconclusive, hNpr1 antagonist inconclusive
Cn1ncc2c(C(=O)NCc3cccc(Cl)c3)cc(C(C)(C)C)nc21	HEK cytotox 50.1µM, 3T3 cytotox inconclusive (no result: Luciferase inh, hNpr1 antagonist)
COCC(=O)N1CCCN(c2ccc3nnc(C)n3n2)CC1	none (no result: Luciferase inh, hNpr1 antagonist)
O=C1CC(c2ccccc2)N(C(=O)Nc2ccccc2)CCCCCN1 (stereo not drawn)	none
COCCn1c(=O)c(C(=O)N2CCN(C(=O)c3ccccc3C)CC2)nc2cccnc21	none (no result: Luciferase inh, hNpr1 antagonist)
COCCOC1CCN(S(=O)(=O)Cc2ccccc2)CC1	none
COc1ccc(C(=O)Nc2ccc([C@H]3OCC(=O)N(C)[C@@H]3CO)cc2)cc1	Luciferase inh 71µM
COc1ccccc1Nc1ccnc(N2CCC(C(=O)NC3CC3)CC2)n1	3T3 cytotox inconclusive (no result: Luciferase inh, hNpr1 antagonist)
COCCCNC(=O)C1CCN(C(=O)c2ccc(-c3cncnc3)cc2)CC1	none (no result: Luciferase inh, hNpr1 antagonist)
Cc1cc2nc3n(c(=O)c2n1CC(=O)Nc1ccc(Cl)cc1F)CCCC3	HEK cytotox inconclusive, 3T3 cytotox inconclusive
O=C(C1CCCN1C(=O)C1CC1)N1CCC(N2Cc3ccccc3C2=O)CC1 (stereo not drawn)	none (no result: Luciferase inh, hNpr1 antagonist)
COc1ccc(OC)c(CN2CCNc3cnc(Nc4ccccc4)cc3C2)c1	HEK cytotox 71µM, 3T3 cytotox inconclusive
CCCCn1c(=O)c(C(=O)N2CCN(C(=O)c3ccc(Cl)cc3)CC2)nc2cccnc21	none (no result: Luciferase inh, hNpr1 antagonist)
COc1ccccc1CCC(=O)N1CCC(Cc2nc(-c3ccc(F)cc3)no2)CC1	HEK cytotox inconclusive, 3T3 cytotox inconclusive, hNpr1 antagonist inconclusive
Cc1cccc(N2CCN(C(=O)C3CCCN(Cc4cccnc4)CCC(=O)NCC3)CC2)c1 (stereo not drawn)	HEK cytotox inconclusive
O=C(C[C@@H]1O[C@H](CNCc2ccc(F)cc2)[C@@H](O)[C@H]1O)NCCN1CCOCC1	3T3 cytotox inconclusive
O=C(N1CCC2(CC1)CC(N(Cc1ccccc1)C1CC1)CCO2)C1(c2ccccc2)CC1 (stereo not drawn)	HEK cytotox 40µM, 3T3 cytotox 45µM, hNpr1 antagonist inconclusive
N#Cc1cc(CN2CCCC(C(=O)Nc3cccc(-c4ccc(F)cc4)c3)C2)c[nH]1 (stereo not drawn)	HEK cytotox 25µM, 3T3 cytotox 18µM
COc1ccc(-c2cc(C[C@H]3CNCC[C@H]3CC(=O)Nc3ccccc3)no2)cc1	HEK cytotox 44.7µM, 3T3 cytotox 39.8µM
Cc1cccc(NC(=O)c2ccc3c(c2)N(C)C2CCCCN2C3=O)c1 (stereo not drawn)	HEK cytotox inconclusive, Luciferase inh 28µM, 3T3 cytotox inconclusive
CN1CCC(Cn2ccc3c(N4CCOCC4)nc(-c4cccc(N[S+](C)(=O)[O-])c4)cc32)CC1	HEK cytotox inconclusive, 3T3 cytotox inconclusive
Cc1nc2c(c(-c3ccc(O)cc3)n1)CN(C(=O)c1cccc(Cl)c1)CC2	HEK cytotox inconclusive
